Consider 13 targets from the supplement of paper PMC10849652.

About 8,800 targets were measured; listed, in parts, are those with a hit and a random draw of the rest. About 0.5% of all pairs of compound and target were hits. Unmarked numbers belong to inactive results.

Common to all, as to experiment: log2 fold change, soluble protein after heating vs DMSO (PISA); higher = thermal stabilisation; K562 lysate, 10 uM; active = over 0.2 and 3.5 SD of the protein, either way, in both replicates (recomputed)
Compound in one test: Cc1cn(-c2cc(NC(=O)c3ccc(C)c(Nc4nccc(-c5cccnc5)n4)c3)cc(C(F)(F)F)c2)cn1 [nilotinib]
The procedure, abridged: (§1)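 Values give the log-two fold change in thermal stability against solvent controls, from duplicates. Crude K562 extract at 1 mg/mL protein, made by dounce homogenisation in PBS pH 7.4 with 1 mM MgCl2, was treated with 10 μM compound for 30 min. After 3 min heating across 48°C-58°C, aliquots were pooled, adjusted to 0.5% NP-40 at 4°C and centrifuged at 21,000xg for 90 min. The supernatant was measured by TMTpro 16plex LC-MS/MS with channel sums equalised.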

Compound in test [1]: Cc1nc(Nc2n[nH]c3c2CN(C(=O)N[C@H](CN(C)C)c2ccccc2)C3(C)C)c2sccc2n1
The procedure, abridged: as §1

Compound in another test: Cc1nc(Nc2ncc(C(=O)Nc3c(C)cccc3Cl)s2)cc(N2CCN(CCO)CC2)n1 [dasatinib]
The method in brief: as §1

Compound in test [2]: Cc1ncc(-c2ccnc(Nc3ccc(S(C)(=O)=O)cc3)n2)n1C(C)C
The method in brief:
as §1

Compound in test [3]: Cn1cc(-c2ccc3c(c2)CCN3C(=O)Cc2cccc(C(F)(F)F)c2)c2c(N)ncnc21
The method in brief:
as §1

Compound in a further test: Cn1cc(CNCC2CCN(c3ncc(C(=O)NO)cn3)CC2)c2ccccc21 [quisinostat]
The method in brief:
as §1

Compound in the next test: Cn1cncc1[C@@](N)(c1ccc(Cl)cc1)c1ccc2c(c1)c(-c1cccc(Cl)c1)cc(=O)n2C [tipifarnib]
The method in brief: as §1

Compound in test [4]: NC(=O)Nc1cc(-c2cccc(F)c2)sc1C(=O)N[C@H]1CCCNC1
The procedure, abridged: as §1

Compound in test [5]: NC(=O)c1cnc(N[C@@H]2CCCC[C@@H]2N)nc1Nc1cccc(-n2nccn2)c1
The procedure, abridged: as §1

Compound in test [6]: NC1(c2ccc(-c3nc4ccn5c(=O)[nH]nc5c4cc3-c3ccccc3)cc2)CCC1
The procedure, abridged: as §1

Sequence of UniProt Q96C36 (Q96C36 whole entry, looked up): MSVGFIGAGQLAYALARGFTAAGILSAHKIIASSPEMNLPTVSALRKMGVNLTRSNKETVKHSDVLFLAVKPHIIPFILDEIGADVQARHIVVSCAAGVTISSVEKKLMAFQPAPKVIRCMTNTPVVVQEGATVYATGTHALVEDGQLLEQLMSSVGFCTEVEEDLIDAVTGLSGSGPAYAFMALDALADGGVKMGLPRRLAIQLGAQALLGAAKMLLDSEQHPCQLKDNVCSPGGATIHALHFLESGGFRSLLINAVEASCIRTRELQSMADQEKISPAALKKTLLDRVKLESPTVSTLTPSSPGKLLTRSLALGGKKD
Sequence of UniProt P42338 (P42338 whole entry, looked up): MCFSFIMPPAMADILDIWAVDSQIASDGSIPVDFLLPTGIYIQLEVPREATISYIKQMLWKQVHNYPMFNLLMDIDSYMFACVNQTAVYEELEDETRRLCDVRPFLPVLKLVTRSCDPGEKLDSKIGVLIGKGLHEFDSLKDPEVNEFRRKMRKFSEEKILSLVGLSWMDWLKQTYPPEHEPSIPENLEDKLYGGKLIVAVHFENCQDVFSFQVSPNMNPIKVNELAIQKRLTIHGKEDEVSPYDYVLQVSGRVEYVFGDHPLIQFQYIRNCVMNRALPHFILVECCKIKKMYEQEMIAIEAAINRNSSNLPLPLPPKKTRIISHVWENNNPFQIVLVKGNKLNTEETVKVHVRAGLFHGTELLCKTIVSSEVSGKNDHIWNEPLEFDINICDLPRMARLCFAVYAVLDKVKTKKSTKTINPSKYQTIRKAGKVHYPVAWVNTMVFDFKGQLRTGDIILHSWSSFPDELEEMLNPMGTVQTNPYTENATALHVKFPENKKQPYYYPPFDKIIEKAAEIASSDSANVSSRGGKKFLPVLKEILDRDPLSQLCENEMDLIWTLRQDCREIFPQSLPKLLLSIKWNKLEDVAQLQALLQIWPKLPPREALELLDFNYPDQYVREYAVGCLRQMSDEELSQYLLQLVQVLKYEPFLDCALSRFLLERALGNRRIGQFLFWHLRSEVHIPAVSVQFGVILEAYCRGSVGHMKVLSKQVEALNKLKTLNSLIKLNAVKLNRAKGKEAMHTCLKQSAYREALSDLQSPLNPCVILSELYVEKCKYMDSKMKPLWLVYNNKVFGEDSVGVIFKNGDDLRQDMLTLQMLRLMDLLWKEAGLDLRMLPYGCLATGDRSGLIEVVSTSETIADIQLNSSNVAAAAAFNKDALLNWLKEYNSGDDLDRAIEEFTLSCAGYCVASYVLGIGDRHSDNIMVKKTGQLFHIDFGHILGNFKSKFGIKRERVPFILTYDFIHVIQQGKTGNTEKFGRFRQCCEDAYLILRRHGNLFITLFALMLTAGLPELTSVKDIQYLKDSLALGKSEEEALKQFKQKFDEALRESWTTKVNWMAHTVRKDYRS
Sequence of UniProt Q8TCD6 (Q8TCD6 whole entry, looked up): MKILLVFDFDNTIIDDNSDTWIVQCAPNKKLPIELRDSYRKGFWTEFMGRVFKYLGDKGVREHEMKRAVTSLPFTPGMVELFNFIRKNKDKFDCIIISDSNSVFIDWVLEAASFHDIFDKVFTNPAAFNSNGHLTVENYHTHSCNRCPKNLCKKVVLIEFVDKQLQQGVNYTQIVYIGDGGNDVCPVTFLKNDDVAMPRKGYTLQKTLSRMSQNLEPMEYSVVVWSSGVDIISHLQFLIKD
Sequence of UniProt Q9BZL6 (Q9BZL6 whole entry, looked up): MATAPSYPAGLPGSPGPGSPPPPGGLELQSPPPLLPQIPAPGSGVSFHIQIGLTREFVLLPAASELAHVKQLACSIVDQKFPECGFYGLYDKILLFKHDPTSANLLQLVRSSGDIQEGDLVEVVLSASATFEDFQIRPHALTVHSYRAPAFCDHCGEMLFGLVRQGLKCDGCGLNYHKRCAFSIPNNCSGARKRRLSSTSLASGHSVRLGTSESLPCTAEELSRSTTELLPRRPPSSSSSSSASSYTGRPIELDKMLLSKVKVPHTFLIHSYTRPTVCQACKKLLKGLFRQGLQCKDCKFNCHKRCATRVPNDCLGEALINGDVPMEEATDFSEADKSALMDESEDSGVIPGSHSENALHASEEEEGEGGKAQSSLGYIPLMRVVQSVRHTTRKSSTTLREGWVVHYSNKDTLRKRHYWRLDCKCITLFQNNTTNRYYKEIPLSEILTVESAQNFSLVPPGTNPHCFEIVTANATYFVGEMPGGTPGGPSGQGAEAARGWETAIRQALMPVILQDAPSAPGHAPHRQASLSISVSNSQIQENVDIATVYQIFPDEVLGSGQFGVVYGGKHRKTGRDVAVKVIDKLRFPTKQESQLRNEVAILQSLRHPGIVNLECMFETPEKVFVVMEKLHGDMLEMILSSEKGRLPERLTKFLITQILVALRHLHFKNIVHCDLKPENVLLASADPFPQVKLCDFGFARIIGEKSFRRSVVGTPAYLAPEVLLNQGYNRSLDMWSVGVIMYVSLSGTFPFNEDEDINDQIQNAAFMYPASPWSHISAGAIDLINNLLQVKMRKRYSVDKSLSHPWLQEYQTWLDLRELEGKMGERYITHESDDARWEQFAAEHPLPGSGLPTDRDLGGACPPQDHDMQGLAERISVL
Sequence of UniProt Q8IZ21 (Q8IZ21 whole entry, looked up): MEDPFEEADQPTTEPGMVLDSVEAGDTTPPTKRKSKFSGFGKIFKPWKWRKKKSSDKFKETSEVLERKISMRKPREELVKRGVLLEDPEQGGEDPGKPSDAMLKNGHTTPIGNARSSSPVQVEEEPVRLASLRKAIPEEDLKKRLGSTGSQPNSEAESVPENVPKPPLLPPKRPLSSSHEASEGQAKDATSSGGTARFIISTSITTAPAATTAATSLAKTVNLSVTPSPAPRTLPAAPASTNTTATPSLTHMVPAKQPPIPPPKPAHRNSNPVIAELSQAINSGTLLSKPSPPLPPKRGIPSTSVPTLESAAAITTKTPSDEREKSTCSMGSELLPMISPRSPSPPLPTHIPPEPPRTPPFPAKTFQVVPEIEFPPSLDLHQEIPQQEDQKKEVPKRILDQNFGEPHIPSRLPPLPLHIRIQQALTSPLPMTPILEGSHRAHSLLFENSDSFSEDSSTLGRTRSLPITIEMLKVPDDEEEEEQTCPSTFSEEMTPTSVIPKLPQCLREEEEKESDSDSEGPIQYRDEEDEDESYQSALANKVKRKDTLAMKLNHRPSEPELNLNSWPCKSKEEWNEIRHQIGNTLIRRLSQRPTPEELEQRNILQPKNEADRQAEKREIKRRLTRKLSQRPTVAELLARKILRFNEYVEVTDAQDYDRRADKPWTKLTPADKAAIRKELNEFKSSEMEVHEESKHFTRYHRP
Sequence of UniProt Q14289 (Q14289 whole entry, looked up): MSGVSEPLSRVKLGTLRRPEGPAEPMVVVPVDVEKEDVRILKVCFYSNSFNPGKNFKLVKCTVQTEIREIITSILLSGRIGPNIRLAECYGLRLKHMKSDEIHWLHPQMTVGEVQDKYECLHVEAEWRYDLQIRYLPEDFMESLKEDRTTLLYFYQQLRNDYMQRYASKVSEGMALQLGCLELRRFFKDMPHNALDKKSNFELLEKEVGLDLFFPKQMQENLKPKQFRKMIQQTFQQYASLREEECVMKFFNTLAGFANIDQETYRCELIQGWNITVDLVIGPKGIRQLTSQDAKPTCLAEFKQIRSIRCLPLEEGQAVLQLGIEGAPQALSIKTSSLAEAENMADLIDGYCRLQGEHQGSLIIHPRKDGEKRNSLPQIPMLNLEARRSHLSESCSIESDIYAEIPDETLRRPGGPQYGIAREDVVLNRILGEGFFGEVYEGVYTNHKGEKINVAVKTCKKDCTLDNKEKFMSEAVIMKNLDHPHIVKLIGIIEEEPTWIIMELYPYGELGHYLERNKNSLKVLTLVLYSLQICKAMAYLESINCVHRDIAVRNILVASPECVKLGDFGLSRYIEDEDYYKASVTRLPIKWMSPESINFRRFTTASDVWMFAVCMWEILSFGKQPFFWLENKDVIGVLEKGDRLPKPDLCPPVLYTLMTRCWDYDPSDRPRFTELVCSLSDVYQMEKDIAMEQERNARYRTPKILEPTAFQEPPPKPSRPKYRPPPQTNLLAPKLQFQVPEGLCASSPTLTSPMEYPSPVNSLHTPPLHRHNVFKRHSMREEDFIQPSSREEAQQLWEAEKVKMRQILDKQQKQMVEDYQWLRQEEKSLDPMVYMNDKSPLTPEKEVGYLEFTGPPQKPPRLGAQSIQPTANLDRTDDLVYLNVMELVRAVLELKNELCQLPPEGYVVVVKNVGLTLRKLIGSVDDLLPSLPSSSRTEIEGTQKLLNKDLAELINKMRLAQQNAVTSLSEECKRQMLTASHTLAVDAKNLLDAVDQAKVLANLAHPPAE
Sequence of UniProt Q16816 (Q16816 whole entry, looked up): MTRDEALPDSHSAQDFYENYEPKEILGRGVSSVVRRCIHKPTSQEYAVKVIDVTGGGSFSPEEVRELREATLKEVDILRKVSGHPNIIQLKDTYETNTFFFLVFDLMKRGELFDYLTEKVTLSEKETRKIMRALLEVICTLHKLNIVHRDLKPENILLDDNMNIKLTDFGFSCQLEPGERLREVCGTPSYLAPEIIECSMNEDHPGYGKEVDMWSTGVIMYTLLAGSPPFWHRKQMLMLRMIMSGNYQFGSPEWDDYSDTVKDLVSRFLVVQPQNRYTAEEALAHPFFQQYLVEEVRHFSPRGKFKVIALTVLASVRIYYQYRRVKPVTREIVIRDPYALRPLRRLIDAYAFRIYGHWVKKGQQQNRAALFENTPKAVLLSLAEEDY
Sequence of UniProt Q9H7Z7 (Q9H7Z7 whole entry, looked up): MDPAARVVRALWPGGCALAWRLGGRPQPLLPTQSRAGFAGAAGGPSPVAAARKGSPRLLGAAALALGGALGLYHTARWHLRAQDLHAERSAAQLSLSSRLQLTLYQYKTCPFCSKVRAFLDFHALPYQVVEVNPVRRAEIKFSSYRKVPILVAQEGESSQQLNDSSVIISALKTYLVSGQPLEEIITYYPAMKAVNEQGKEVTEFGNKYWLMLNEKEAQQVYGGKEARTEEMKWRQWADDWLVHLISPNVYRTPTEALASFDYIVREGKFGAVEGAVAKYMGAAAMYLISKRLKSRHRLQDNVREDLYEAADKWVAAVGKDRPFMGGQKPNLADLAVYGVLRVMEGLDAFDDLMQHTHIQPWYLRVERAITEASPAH

Take PHACTR4 isoform 2 (UniProt Q8IZ21): the log2 fold change with nilotinib is 0.005; in [1] it was -0.004; with dasatinib it was 0.022; in [2], -0.016; in test [3], 0.012; with quisinostat it was -0.017. For the same target, the log2 fold change was -0.015 in the test with tipifarnib, -0.006 in [4], -0.002 in [5] and -0.027 in [6].
On to PHOSPHO2 (UniProt Q8TCD6), for which the log2 fold change is 0.003 with nilotinib; -0.013 in [1]; 0.024 with dasatinib; 0.038 in test [2]; -0.033 in [3]; 0.03 in the test with quisinostat. For the same target, the log2 fold change is 0.068 with tipifarnib, -0.036 in test [4], -0.004 in test [5] and 0.013 in [6].
For the target PDE4DIP isoform 4 (UniProt Q5VU43), the log2 fold change is -0.026 with nilotinib; 0.004 in test [1]; 0.007 with dasatinib; -0.015 in test [2]; -0.029 in test [3]; -0.083 in the test with quisinostat. Further, the log2 fold change in the test with tipifarnib is -0.032; in [4] it was -0.018; in [5], -0.034; in test [6], -0.011.
For the target PRKD2 isoform 3 (UniProt Q9BZL6), the log2 fold change with nilotinib was 0.079; in test [1], -0.229; in the test with dasatinib it was 0.028; in test [2] it was -0.054; in test [3] it was 0.04; with quisinostat it was -0.046. Moreover, the log2 fold change with tipifarnib was 0.069; in test [4] it was -0.115; in test [5], 0.06; in test [6], -0.01.
For PIK3CB (UniProt P42338), the log2 fold change with nilotinib was 0.015; in [1], 0.021; with dasatinib, -0.072; in [2] it was 0.094; in test [3] it was 0.055; in the test with quisinostat, -0.05. Besides, the log2 fold change in the test with tipifarnib is -0.032; in [4] it was 0.053; in [5] it was 0.015; in test [6], 0.44 (active).
In the case of PREP (UniProt P48147), the log2 fold change is 0 with nilotinib; -0.014 in [1]; -0.026 with dasatinib; -0.002 in [2]; 0.007 in test [3]; 0.008 with quisinostat. In addition, the log2 fold change was 0.023 with tipifarnib, 0.011 in [4], 0.006 in [5] and -0.005 in [6].
In the case of PYCR2 (UniProt Q96C36), the log2 fold change with nilotinib was 0.03; in test [1], -0.027; in the test with dasatinib it was 0.011; in test [2], -0.007; in [3] it was -0.005; in the test with quisinostat, 0.073. For the same target, the log2 fold change is -0.015 with tipifarnib, -0.021 in [4], 0.007 in test [5] and 0.018 in test [6].
On to PHKG1 isoform 2 (UniProt Q16816), for which the log2 fold change was -0.049 with nilotinib; 1.01 (active) in test [1]; -0.124 in the test with dasatinib; -0.204 in [2]; -0.021 in [3]; -0.151 with quisinostat. Moreover, the log2 fold change in the test with tipifarnib is -0.007; in test [4] it was 1.31 (active); in [5], 0.043; in test [6], -0.181.
As for PLXNB2 (UniProt O15031), the log2 fold change with nilotinib was -0.052; in test [1], 0.019; with dasatinib it was -0.036; in test [2], 0.013; in test [3], 0.003; with quisinostat, 0.016. Further, the log2 fold change with tipifarnib was -0.017; in [4] it was 0.042; in test [5] it was -0.024; in test [6] it was -0.006.
Turning to PRKCSH (UniProt K7ELL7), the log2 fold change was -0.013 with nilotinib; -0.163 in [1]; 0.014 with dasatinib; 0.125 in test [2]; -0.015 in test [3]; 0.04 with quisinostat. In addition, the log2 fold change with tipifarnib was 0.024; in test [4], 0.024; in [5], -0.032; in test [6] it was -0.031.
Turning to PUS1 (UniProt Q9Y606), the log2 fold change with nilotinib was 0.005; in test [1], -0.042; with dasatinib it was -0.01; in [2], 0.01; in test [3] it was 0.018; in the test with quisinostat, -0.058. The log2 fold change was 0.018 with tipifarnib, 0.043 in test [4], 0.036 in [5] and -0.023 in [6].
In the case of PTK2B (UniProt Q14289), the log2 fold change with nilotinib was 0.011; in [1], 0.109; with dasatinib it was 0.041; in test [2], 0.026; in [3] it was 0.059; with quisinostat it was -0.122. Moreover, the log2 fold change with tipifarnib is -0.067; in test [4] it was 0.377 (active); in test [5] it was 0.072; in test [6] it was -0.04.
For PTGES2 (UniProt Q9H7Z7), the log2 fold change was 0.446 with nilotinib; -0.044 in [1]; 0.01 with dasatinib; -0.019 in [2]; 0.015 in [3]; -0.046 in the test with quisinostat. In addition, the log2 fold change in the test with tipifarnib is -0.057; in test [4], -0.012; in test [5] it was -0.056; in test [6], -0.078.
